# High-throughput results deposited in PubChem by Broad Institute.
# C diff growth – inhibitors of Clostridium difficile growth | growth activity, negative = inhibition, % at 16 µg/mL (by protocol) | 0.25% of 86,000 active | Clostridium difficile clinical isolate growth, OD600, 24 h; stronger effect = lower value;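 active = mean growth activity at or below -80% and every replicate also at or below -80%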;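 also: 0% = DMSO wells and -100% = levofloxacin 16 µg/mL wells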
# Pf Dd2 inh – inhibitors of Plasmodium falciparum Dd2 growth. P. falciparum Dd2 growth, SYBR Green, 72 h; stronger effect = lower value. activity change, % at 10 µM. 2.3% of 94,000 active. AID 1159554; in the data active = activity change below about -80%
# Starred values were filed as active, the others as inactive; x = no result given. An excerpt weighted towards active compounds, which were near 2.4% of everything screened.
SMILES,C diff growth,Pf Dd2 inh
C[C@@H]1CN([C@@H](C)CO)C(=O)c2cc(NS(=O)(=O)c3ccc(F)cc3)ccc2O[C@@H](C)CCCCO[C@@H]1CN(C)C(=O)Nc1cccc2ccccc12,-0.8,-86.0*
CCNC(=O)C[C@@H]1CC[C@H]2[C@@H](COc3ccc(NC(=O)Nc4cccc(Cl)c4)cc3C(=O)N2C)O1,-4.9,-4.5
C[C@H](CO)N1C[C@H](C)[C@H](CN(C)C(=O)Nc2cccc3ccccc23)OCCCC[C@H](C)Oc2ccc(NC(=O)NC3CCCCC3)cc2C1=O,-7.5,-47.3
Cc1noc(C)c1S(=O)(=O)Nc1ccc2c(c1)C(=O)N([C@H](C)CO)C[C@@H](C)[C@@H](CN(C)C(=O)Nc1ccccc1)OCCCC[C@@H](C)O2,7.1,-83.8*
O=C(NCC(F)(F)F)[C@H]1[C@H](CO)[C@H]2Cn3c(cccc3=O)[C@H]2N1Cc1cccc(F)c1,5.0,x
CO[C@@H]1CN(C)C(=O)c2cc(NC(=O)Cc3ccccc3)ccc2OC[C@@H](C)N(C(C)=O)C[C@H]1C,x,-49.5
C[C@@H]1CCCCO[C@H](CN(C)Cc2ccc(C(=O)Nc3ccccc3N)cc2)[C@@H](C)CN([C@@H](C)CO)C(=O)c2cc(NS(=O)(=O)c3ccc(Cl)cc3)ccc2O1,28.7,-84.9*
CN(C)C(=O)c1ccc(-c2cccc(-c3nc(C(=O)NC4CCCC4)cc4c3[C@@H](CCO)N([S@](=O)C(C)(C)C)C4)c2)cc1,x,-74.3
C[C@@H]1CN([C@H](C)CO)C(=O)Cc2cc(NC(=O)Nc3ccc(F)cc3)ccc2O[C@H]1CN(C)Cc1ccc(C(=O)Nc2ccccc2N)cc1,8.5,-39.1
C[C@@H]1CN([C@@H](C)CO)C(=O)c2cccc(NS(=O)(=O)c3ccccc3)c2O[C@H]1CN(C)Cc1ccc(Oc2ccccc2)cc1,-3.9,-83.2*
CCCNC(=O)N1CC2(CN(Cc3ccc(OC)cc3)C2)c2c(n(C)c3cc(OC)ccc23)[C@H]1CO,-24.3,-80.5*
C[C@H](CO)N1C[C@H](C)[C@@H](CN(C)Cc2ccc(Oc3ccccc3)cc2)Oc2ccc(NS(=O)(=O)c3cn(C)cn3)cc2CC1=O,-1.7,-90.2*
C[C@@H]1CCCCO[C@@H](CN(C)C(=O)Nc2cccc3ccccc23)[C@@H](C)CN([C@H](C)CO)C(=O)c2cc(NC(=O)Cc3ccccc3)ccc2O1,18.9,-83.7*
C[C@@H]1CCCCO[C@@H](CN(C)Cc2ccc(Cl)c(Cl)c2)[C@H](C)CN([C@H](C)CO)C(=O)c2cc(NS(=O)(=O)c3ccc(F)cc3)ccc2O1,14.3,-83.6*
CC(C)(C)[S@](=O)N1Cc2cc(C(=O)NC3CCC3)nc(-c3cccc(Br)c3)c2[C@@H]1CCO,3.7,-85.4*
C[C@@H]1CN([C@H](C)CO)C(=O)c2c(c3ccccc3n2C)-c2ccccc2CO[C@H]1CN(C)Cc1ccc(Oc2ccccc2)cc1,20.6,-86.9*
COc1ccc(CN2C[C@@H](C)[C@@H](OC)CN(C)C(=O)c3cc(NC(=O)c4nc5ccccc5s4)ccc3OC[C@H]2C)cc1,x,-79.1
C[C@H](CO)N1C[C@H](C)[C@@H](CN(C)C(=O)Nc2ccc(C(F)(F)F)cc2)OCCCC[C@H](C)Oc2ccc(NS(=O)(=O)c3ccc(F)cc3)cc2C1=O,-1.2,-55.3
COC(=O)C[C@H]1CC[C@@H]2[C@@H](COc3ccc(NC(=O)c4ccc(F)cc4)cc3C(=O)N2C)O1,6.1,-29.8
COc1ccc(S(=O)(=O)N2CC[C@@H]3[C@@H](CO)Nc4ccc(C#Cc5ccccc5OC)cc4[C@@H]32)cc1,11.9,-15.9
COCCNC(=O)C[C@@H]1CC[C@@H]2[C@H](COC[C@@H](O)CN2C(=O)c2cc(Cl)cc(Cl)c2)O1,8.1,18.0
Cc1ccc(S(=O)(=O)N(C)C[C@H]2OCCCC[C@H](C)Oc3ccc(NC(=O)Nc4cccc5ccccc45)cc3C(=O)N([C@H](C)CO)C[C@@H]2C)cc1,1.1,-8.9
C/C=C/c1ccc([C@H]2[C@@H](CO)N(CC3CC3)[C@@H]2CNC(=O)NC(C)C)cc1,4.9,-5.7
CCCNC(=O)N1[C@@H](C#N)[C@H](c2ccccc2-c2ccccc2F)[C@@H]1CO,-1.9,-88.5*
O=C(C1CCCCC1)N1CC(=O)N2[C@H](C1)[C@@H](c1ccc(C#CCc3ccccc3)cc1)[C@@H]2CO,0.0,-66.1
SMILES,C diff growth,Pf Dd2 inh
CCCNC(=O)N1CC2(CCN(Cc3cccc(OC)c3)CC2)c2c(n(C)c3cc(OC)ccc23)[C@H]1CO,0.5,-72.4
C[C@@H]1CN([C@@H](C)CO)C(=O)c2cc(NC(=O)Nc3ccc4c(c3)OCO4)ccc2O[C@@H](C)CCCCO[C@@H]1CN(C)C(=O)c1ccccc1,11.7,-67.6
CCCNC(=O)N1[C@H](CO)[C@@H](c2ccc(-c3ccccc3)cc2)[C@@H]1CNC(C)=O,-1.2,1.8
COc1ccc(S(=O)(=O)N(C)C[C@@H]2OCCCC[C@H](C)Oc3ccc(NS(=O)(=O)c4ccc(Cl)cc4)cc3C(=O)N([C@H](C)CO)C[C@@H]2C)cc1,-0.1,-89.1*
CC(C)C#Cc1ccc2c(c1)O[C@@H](CN(C)C(=O)C1CCC1)[C@@H](C)CN([C@H](C)CO)S2(=O)=O,x,-43.8
C[C@@H]1CN([C@H](C)CO)C(=O)Cc2cc(NC(=O)Nc3ccc(C(F)(F)F)cc3)ccc2O[C@@H]1CN(C)C(=O)Nc1cccc2ccccc12,2.3,-68.9
CC(C)(C)S(=O)N1Cc2cc(C(=O)N[C@@H]3CCN(Cc4ccccc4)C3)nc(-c3cccc(C#CCC4CCCC4)c3)c2[C@H]1CCO (stereo not given in full),-5.0,-76.1
C[C@@H]1CCCCO[C@@H](CN(C)S(=O)(=O)c2cn(C)cn2)[C@@H](C)CN([C@H](C)CO)C(=O)c2cc(NC(=O)Nc3cccc4ccccc34)ccc2O1,12.9,-39.2
C[C@H](CO)N1C[C@H](C)[C@H](CN(C)Cc2cccc(F)c2)OCc2ccccc2-c2c(n(C)c3ccccc23)C1=O,8.8,-22.2
CCC(=O)N1CCC2(CC1)CN(C(=O)Nc1ccc(F)cc1)[C@H](CO)c1c2c2ccc(OC)cc2n1C,5.1,-35.5
CC(C)CC#Cc1ccc([C@H]2[C@@H](CO)N3C(=O)CN(C(=O)Cc4ccccc4)C[C@H]23)cc1,-6.8,-84.8*
N#Cc1cccc(-c2ccc3c(c2)[C@H]2[C@H](CCN2C(=O)c2ccncc2)[C@@H](CO)N3)c1,-2.8,-26.9
C[C@@H]1CN([C@@H](C)CO)C(=O)c2cccc(NC(=O)CCCCCC(=O)Nc3ccccc3N)c2O[C@H]1CN(C)S(=O)(=O)c1ccc(F)cc1,-4.7,-75.9
C[C@@H]1CCCCO[C@H](CN(C)C(=O)Nc2ccccc2)[C@H](C)CN([C@@H](C)CO)C(=O)c2cc(NS(=O)(=O)c3ccccc3)ccc2O1,x,-84.1*
O=C(NCCc1ccncc1)[C@@H]1[C@@H](CO)[C@@H]2Cn3c(ccc(-c4cccc(F)c4)c3=O)[C@H]1N2,-2.2,9.1
CC(C)NC(=O)N1[C@H](CO)[C@@H](c2ccccc2)[C@@H]1CNC(=O)CN(C)C,0.2,-13.1
COc1ccc(NC(=O)Nc2ccc3c(c2)C(=O)N([C@H](C)CO)C[C@@H](C)[C@@H](CN(C)S(=O)(=O)c2ccc(Cl)cc2)OCCCC[C@H](C)O3)cc1,-1.1,-78.5
C[C@@H]1CN([C@@H](C)CO)C(=O)c2ccccc2-c2ccccc2CO[C@H]1CN(C)C(=O)Nc1cccc(Cl)c1Cl,-10.0,-95.2*
